In PubChem BioAssay (EPA / NIEHS):
Several values for one entry are separate records, joined by “and”; a condition that tells them apart may be missing. Equal values may be shown once. A structure can be active in one record and inactive in another. Activity calls are given as the source filed them. How the source made its calls: active means hit-call score of the fitted dose curve at least 0.9, where 1 is the maximum; inactive means score below 0.9.

read-out: MicroRNA 122 (MIR122), gene 406906; test: LTEA_HepaRG_MIR122: Life Technologies and Expression Analysis (LTEA) Assay for MicroRNA 122 (MIR122) using HepaRG (AID 2283516); details: mRNA level, 48 h; actives raise or lower the signal; further: the transcript read is the microRNA miR-122
In short: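 Expression measured by microfluidic qRT-PCR with three housekeeping genes for normalisation, after 48 h treatment of HepaRG cultures. Eight concentrations (top 100 uM, half-log steps, 0.5% DMSO vehicle) in duplicate; gain or loss fitted relative to vehicle.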

SMILES	outcome	AC50
CCOC(=O)C(Cl)Cc1cc(-n2nc(C)n(C(F)F)c2=O)c(F)cc1Cl (stereo not drawn)	inactive	–
CCc1nn(C)c(C(=O)NCc2ccc(C(C)(C)C)cc2)c1Cl	–	1.85 µM (active)
COC(=O)N(OC)c1ccccc1COc1ccn(-c2ccc(Cl)cc2)n1	–	76.1 µM (active)
N#CC(CCc1ccc(Cl)cc1)(Cn1cncn1)c1ccccc1 (stereo not drawn)	–	66 µM (active)
CNC(=O)ON=CC(C)(C)SC	inactive	–
CCNc1nc(Cl)nc(NC(C)C)n1	inactive	–
CCON=C(CC)C1=C(O)CC(c2c(C)cc(C)cc2C)CC1=O (stereo not drawn)	inactive	–
CCCC1COC(Cn2cncn2)(c2ccc(Cl)cc2Cl)O1 (stereo not drawn)	–	49.5 µM (active)
CCCCOC(=O)c1ccccc1C(=O)OCCCC	inactive	–
COC(=O)c1ccccc1C(=O)OC	inactive	–
C=CCC1=C(C)C(OC(=O)C2C(C=C(C)C)C2(C)C)CC1=O (stereo not drawn)	inactive	90.8 µM (active) and 22.5 µM (active)
COP(N)(=O)SC (stereo not drawn)	inactive	–
O=C(O)COc1nc(Cl)c(Cl)cc1Cl	inactive	–
COc1ccc(C(c2ccc(OC)cc2)C(Cl)(Cl)Cl)cc1	–	79.4 µM (active)
COC(=O)C=C(C)OP(=O)(OC)OC	inactive	–
CCOc1cc(Oc2ccc(C(F)(F)F)cc2Cl)ccc1[N+](=O)[O-]	–	37 µM (active)
CCOC(=O)CC(SP(=S)(OC)OC)C(=O)OCC (stereo not drawn)	inactive	–
CNC(=S)S	inactive	–
CCCN(CCC)c1c([N+](=O)[O-])cc(S(N)(=O)=O)cc1[N+](=O)[O-]	inactive	95.7 µM (active)
CC(C)C1(C)N=C(c2nc3ccccc3cc2C(=O)O)NC1=O (stereo not drawn)	inactive	–
CC(Oc1ccc(Cl)cc1Cl)C(=O)O (stereo not drawn)	inactive	–
O=C(Nc1ccccc1)Nc1ccnc(Cl)c1	inactive	–
Cc1ccc(-c2c(Cl)nc(C#N)n2S(=O)(=O)N(C)C)cc1	–	10.2 µM (active)
C#CCOS(=O)OC1CCCCC1Oc1ccc(C(C)(C)C)cc1 (stereo not drawn)	–	28.2 µM (active)
CCCCC(CC)COC(=O)c1ccccc1C(=O)OCC(CC)CCCC (stereo not drawn)	inactive	–

read-out: matrix metalloproteinase-10 (MMP10), MMP10 (gene 4319); test: LTEA_HepaRG_MMP10: Life Technologies and Expression Analysis (LTEA) Assay for matrix metalloproteinase-10 (MMP10) using HepaRG (AID 2283517); details: mRNA level, 48 h; actives raise or lower the signal
In short: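 Expression measured by TaqMan qRT-PCR with ACTB/GAPDH/POLR2A normalisation after 48 h chemical exposure of HepaRG cells. Eight half-log concentrations, top 100 uM, 0.5% DMSO vehicle, duplicates; gain or loss fitted against vehicle.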

SMILES	outcome	AC50
CCOC(=O)C(Cl)Cc1cc(-n2nc(C)n(C(F)F)c2=O)c(F)cc1Cl (stereo not drawn)	inactive	–
CCc1nn(C)c(C(=O)NCc2ccc(C(C)(C)C)cc2)c1Cl	–	26.5 µM (active)
COC(=O)N(OC)c1ccccc1COc1ccn(-c2ccc(Cl)cc2)n1	–	78.1 µM (active)
N#CC(CCc1ccc(Cl)cc1)(Cn1cncn1)c1ccccc1 (stereo not drawn)	–	74.2 µM (active)
CNC(=O)ON=CC(C)(C)SC	inactive	–
CCNc1nc(Cl)nc(NC(C)C)n1	inactive	–
CCON=C(CC)C1=C(O)CC(c2c(C)cc(C)cc2C)CC1=O (stereo not drawn)	inactive	–
CCCC1COC(Cn2cncn2)(c2ccc(Cl)cc2Cl)O1 (stereo not drawn)	–	77.8 µM (active)
CCCCOC(=O)c1ccccc1C(=O)OCCCC	inactive	–
COC(=O)c1ccccc1C(=O)OC	inactive	–
C=CCC1=C(C)C(OC(=O)C2C(C=C(C)C)C2(C)C)CC1=O (stereo not drawn)	inactive	–
COP(N)(=O)SC (stereo not drawn)	inactive	–
O=C(O)COc1nc(Cl)c(Cl)cc1Cl	inactive	–
COc1ccc(C(c2ccc(OC)cc2)C(Cl)(Cl)Cl)cc1	inactive	–
COC(=O)C=C(C)OP(=O)(OC)OC	inactive	–
CCOc1cc(Oc2ccc(C(F)(F)F)cc2Cl)ccc1[N+](=O)[O-]	–	50 µM (active)
CCOC(=O)CC(SP(=S)(OC)OC)C(=O)OCC (stereo not drawn)	inactive	–
CNC(=S)S	inactive	–
CCCN(CCC)c1c([N+](=O)[O-])cc(S(N)(=O)=O)cc1[N+](=O)[O-]	inactive	74.1 µM (active)
CC(C)C1(C)N=C(c2nc3ccccc3cc2C(=O)O)NC1=O (stereo not drawn)	inactive	–
CC(Oc1ccc(Cl)cc1Cl)C(=O)O (stereo not drawn)	inactive	–
O=C(Nc1ccccc1)Nc1ccnc(Cl)c1	inactive	–
Cc1ccc(-c2c(Cl)nc(C#N)n2S(=O)(=O)N(C)C)cc1	inactive	–
C#CCOS(=O)OC1CCCCC1Oc1ccc(C(C)(C)C)cc1 (stereo not drawn)	–	22.5 µM (active)
CCCCC(CC)COC(=O)c1ccccc1C(=O)OCC(CC)CCCC (stereo not drawn)	inactive	–
